Screens as filed in PubChem BioAssay.
MITF inh: MITF inhibitors, primary screen, biochemical, AlphaScreen, human. inhibition, % at 2.6 µM. AlphaScreen MITF homodimerization, bead proximity signal. hit rate 0.91% among 650,000; in the data active = inhibition above about 50%;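 note: 0% = vehicle wells with protein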
GPR151 ag: activators of human GPR151, primary screen, cell-based, PathHunter beta-arrestin, luminescence | G-protein coupled receptor 151 (Homo sapiens), Q8TDV0 | PathHunter beta-arrestin GPR151 cells | hit rate 1% among 650,000 | activation, % at 11.2 µM; in the data active = activation above about 4.9%;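 note: 0% = median of compound wells and 100% = cells with positive control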
Target sequence (Q8TDV0 whole entry, looked up): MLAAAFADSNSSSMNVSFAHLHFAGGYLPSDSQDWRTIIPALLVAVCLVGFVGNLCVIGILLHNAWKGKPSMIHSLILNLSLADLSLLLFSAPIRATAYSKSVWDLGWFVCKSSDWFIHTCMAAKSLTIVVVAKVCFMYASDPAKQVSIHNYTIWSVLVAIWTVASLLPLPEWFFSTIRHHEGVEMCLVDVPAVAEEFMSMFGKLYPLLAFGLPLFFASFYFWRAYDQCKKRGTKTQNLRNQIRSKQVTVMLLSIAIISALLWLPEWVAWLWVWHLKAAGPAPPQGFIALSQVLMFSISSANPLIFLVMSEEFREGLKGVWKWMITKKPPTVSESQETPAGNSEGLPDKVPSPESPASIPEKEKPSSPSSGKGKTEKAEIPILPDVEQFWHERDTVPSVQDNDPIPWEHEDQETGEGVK
TEAD-YAP block: TEAD-YAP interaction inhibition, primary screen, TEAD-YAP interaction inhibitor project, luminescence, HEK-TIYL cells. inhibition, % at 9.12 µM. AID 1259422, 2018. hit rate 1.4% among 640,000. TEAD-Gal4/YAP UAS-luciferase luminescence; in the data active = inhibition above about 32%;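 note: 0% = median of test compound wells and 100% = reference inhibitor wells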
FBW7 act: FBW7 E3 ligase activators, primary screen, biochemical, AlphaScreen, human; F-box/WD repeat-containing protein 7 (Homo sapiens), Q969H0; AlphaScreen FBW7–phospho-cyclin E peptide binding, activator screen; normalized activity (activation), % at 26.1 µM; hit rate 0.13% among 650,000; AID 1259310, 2017; in the data active = normalized activity above about 1.9%;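 note: purified mutant Fbw7 with reduced substrate affinity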
MITF confirm: MITF inhibitors, retest of hits, confirmation, biochemical, AlphaScreen, triplicate. AlphaScreen MITF homodimerization, biotin/His-MITF beads. AID 1259372, 2018. shares compounds with MITF inh. inhibition, % at 2.6 µM. hit rate 16% among 4,700;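 active = inhibition above a cutoff derived from the DMSO control wells, cut at about 28% in these data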;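 note: 0% = MITF dimer wells with DMSO only; inhibitors lower the bead chemiluminescence by keeping MITF from dimerizing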
AS interf DR: AlphaScreen optical interference compounds, dose response, counter-screen, biochemical, HTS; shares compounds with MITF inh; AlphaScreen optical interference counterscreen, cell-free; IC50, µM; hit rate 6% among 480; AID 1259373, 2018; call rule not given here
AS interf ctr: AlphaScreen optical interference compounds, counter-screen for MITF inhibitor project, biochemical, triplicate | shares compounds with MITF inh | LysRS AlphaScreen counterscreen, signal interference | inhibition, % at 2.6 µM | hit rate 7.6% among 4,700;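 active = inhibition above a cutoff derived from the DMSO control wells, cut at about 30% in these data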
Active calls of the source: *; x = not tested or not shown; ! = a repeat was not active. Rows were chosen to be rich in hits. Some 3.5% of all compounds tested hit in one or more screens of this group.

SMILES | MITF inh | GPR151 ag | TEAD-YAP block | FBW7 act | MITF confirm | AS interf ctr | others
O=C(CN1CCN(CC(=O)Nc2ccc(F)cc2)CC1)Nc1ccc(F)cc1 | 6 | 0 | 12 | 0 | x | x
CN1CCN(CCOCCOc2cccc(Br)c2)CC1 | 72* | -1 | 10 | 0 | 5 | 5
CS(=O)(=O)N1CCC(N2CCN(Cc3ccccc3)CC2)CC1 | 54* | 1 | -3 | 0 | 7 | 20
O=C(CN1CCN(Cc2nc3ccccc3[nH]2)CC1)N1CCCc2ccccc21 | 91* | -2 | 9 | 0 | 1 | 24
COc1cc(OC)c(NC(=O)NCCNc2nc(C)cc(N3CCCCC3)n2)cc1Cl | 2 | -1 | 10 | 0 | x | x
CC1CCCC(NC(=O)C2N(C(C)(C)C)C(=O)C3C(C(=O)Nc4ccc(Cl)cc4)C4C=CC32O4)C1C (stereo not given) | -1 | 0 | 9 | 0 | x | x
Cc1ccc(S(=O)(=O)N2CCCCC2)cc1N | -14 | -1 | 7 | 0 | x | x
COc1cc(CNC(=O)c2nccc3ccccc23)cc(OC)c1 | 1 | 1 | -2 | 0 | x | x
COC(=O)c1cc(NC(=O)c2cccs2)cc(C(=O)OC)c1 | 3 | 0 | 9 | 0 | x | x
CNC(=S)NNC(=O)C(=O)NNC(=S)NC | 79* | 0 | 1 | -1 | 11 | 74*
CC(C)c1ccc(-c2nc3sc4c(c3c(=O)[nH]2)CCCC4)cc1 | 9 | 1 | -32 | 0 | x | x
CCOc1cccc(OCCCNCCCOC)c1 | 89* | 1 | 1 | 0 | -6 | 14
O=C(Nc1cccc(Cl)c1Cl)c1ccccc1[N+](=O)[O-] | -12 | 0 | -6 | 0 | x | x
O=C(CC(NCc1ccccn1)C(=O)O)Nc1ccc(F)cc1 (stereo not given) | 108* | 2 | -15 | 0 | 102* | 100*
Cc1ccc(C(=O)NN(C)C)o1 | 91* | 0 | -4 | 0 | 4 | 12
O=C1N(CC2CC2)CCN1c1ccc(C(F)(F)F)cn1 | 55* | 1 | -51 | 1 | 6 | 14
CC(C)(C)NC(=O)C(=O)NNC(=O)c1ccc([N+](=O)[O-])cc1[N+](=O)[O-] | 66* | -2 | -11 | 1 | -22 | 1
Cc1ccccc1CN1CCN(C2C3CC4CC(C3)CC2C4)CC1 (stereo not given) | 74* | 5 | -1 | 0 | -1 | -2
Clc1ccc(OCCCCN2CCNCC2)c(Br)c1 | 79* | -1 | -5 | 0 | 4 | 16
Cc1cc(C)c(C)c(OCCn2ccnc2)c1 | 13 | -1 | -10 | 2 | x | x
CN1CCc2c(n(CC(O)CN3CCCCCC3)c3ccccc23)C1=O (stereo not given) | -13 | 2 | 2 | 0 | x | x
CC(C)CN1CCN(Cc2ccc3cccc(F)c3n2)CC1CCO (stereo not given) | 6 | -1 | -4 | 0 | x | x
CC(=O)c1ccccc1NC(=O)COC(=O)CCC(=O)c1ccc(C(C)(C)C)cc1 | -4 | -1 | -6 | 0 | x | x
COc1ccc(C2CC(=O)C=C(Nc3ccc(Br)cc3)C2)cc1OC (stereo not given) | 11 | 0 | -6 | 0 | x | x
CC1=C(C(=O)OCC(C)C)C(c2ccc(F)cc2)N2C(=O)CCSC2=N1 (stereo not given) | -13 | 0 | -8 | 0 | x | x
SMILES | MITF inh | GPR151 ag | TEAD-YAP block | FBW7 act | MITF confirm | AS interf ctr | others
O=C(C(Cc1ccccc1)N1C(=O)c2ccccc2C1=O)N1CCCCC1 (stereo not given) | 2 | 2 | -10 | 0 | x | x
COc1cc(/C=C2/C(=N)N3OC(C)=CC3=NC2=O)ccc1OCC(C)C | -5 | 0 | 2 | 0 | x | x
O=C(c1ccc(F)cc1)N1CCN(Cc2ccc(F)cc2)CC1 | 52* | -2 | 5 | 0 | -4 | 1
CC1CCCC(N2CCN(Cc3ccco3)CC2)C1 (stereo not given) | 74* | 0 | -6 | 0 | -1 | 1
O=C(CN1CCCC1)Nc1ccccc1N1CCCCC1 | 62* | -1 | -2 | 0 | 9 | 14
COc1cccc(CN2CCN(Cc3ccc(OC)cc3OC)CC2)c1 | 81* | -2 | -1 | 0 | 13 | 15
Cc1cc(NC(=O)COC(=O)CCCCC(=O)c2[nH]c(=O)[nH]c2C)no1 | 116* | 1 | 9 | -2 | 112* | 93*
Cc1ncc(CO)c(/C=N/Nc2ccc(C(F)(F)F)cn2)c1O | 58* | 4 | 30 | -1 | 23 | 100*
COc1ccc(NC(=O)/C=C\c2cn(-c3ccccc3)nc2-c2ccc(F)cc2)cc1 | -9 | 0 | -13 | 0 | x | x
FC(F)(F)c1cccc(CNc2nc(Nc3cnccn3)nc3c2ncn3-c2ccccc2)c1 | -5 | -1 | 6 | 0 | x | x
COc1cc(OC)c(OC)cc1CNc1cccc(C)c1 | 52* | -1 | 1 | 0 | -6 | 0
Cc1cccc(CN2CCN(Cc3ccccc3C(F)(F)F)CC2)c1 | 76* | -1 | 4 | 0 | 1 | 3
Cc1nc2ccc(Cl)cn2c1C(=O)NN=C1CCCCC1 | 0 | 0 | 11 | 0 | x | x
CCOc1cc(CN2CCN(Cc3ccc([N+](=O)[O-])cc3)CC2)ccc1OC | 68* | -1 | 6 | 0 | -3 | 2
C=CCNCCCOc1ccc(C(C)(C)C)cc1C | 32 | -1 | -7 | 0 | x | x
CCC(C)c1ccccc1OCCCN1CCN(C)CC1 (stereo not given) | 60* | 0 | 3 | 0 | -4 | 3
CS(=O)(=O)N(CC(=O)Nc1ccc(F)c(F)c1)c1ccc(OCc2ccccc2)cc1 | 1 | -1 | -3 | 0 | x | x
CN(C)CCn1nnnc1SCC1=C(C(=O)O)N2C(=O)[C@@H](NC(=O)Cc3csc(N)n3)[C@H]2SC1 | 68*! | -2 | 3 | 0 | 87* | 25 | AS interf DR=4.9*
COC(=O)C1=CN(CC23CC4CC(CC(C4)C2)C3)C=C(C(=O)OC)C1c1ccc(F)cc1 | 65* | 0 | -3 | 0 | -2 | -2
COc1ccc(S(=O)(=O)Nc2ccccc2C(C)=O)cc1[N+](=O)[O-] | -13 | -1 | -6 | 0 | x | x
